High-throughput results (PubChem)
A selection: hits, their analogues and other compounds. The true share with any hit is near 4%.
CF NFkB inh: cystic fibrosis NF-kB activation inhibition. KKLEB NF-kB-GFP reporter, PAF-induced, GFP fluorescence overnight. inhibition, % at 5 µM. 360,000 tested, 0.86% active;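 active = at least 50% inhibition at 5 µM, scaled per plate between neutral and stimulator controls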;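 note: PAF is a Pseudomonas aeruginosa culture filtrate used as stimulus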
TWEAK Fn14 block: blocks TWEAK-Fn14 interaction in a reporter cell assay | TWEAK-stimulated Fn14 reporter cells, luciferase luminescence, 8 h | inhibition, % at 10 µM | AID 1159606 | 360,000 tested, 2% active; in the data active = inhibition above about 50%
Peg3 prom inh-1: Peg3 promoter activity inhibition. 360,000 tested, 1.7% active. inhibition, % at 20 µM. HeLa PEG-Prom luciferase reporter, luminescence, overnight. AID 588405;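 active = inhibition of at least 50% at 20 µM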
HIF-2a block: HIF-2a inhibition. 360,000 tested, 0.72% active. 786-0 RCC cells HIF-2a reporter, luciferase luminescence, overnight. inhibition, % at 18.8 µM;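 active = inhibition of the luminescence signal of 40% or more relative to plate controls, in a single-dose primary screen at 18.75 µM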
TROY signal inh: inhibitors of TROY-dependent NF-kB signaling | Q293 LMP1-TROYcd NF-kB luciferase reporter, 4 h | inhibition, % at 10 µM | 360,000 tested, 0.98% active | AID 1347056;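 active = compounds whose plate-normalised and pattern-corrected inhibition of the luciferase reporter signal at the single screening dose is 50% or more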
KKLEB tox: CF airway cell cytotoxicity counter-screen | KKLEB CF airway cells viability, ATPlite luminescence, overnight; active compounds read low; cells stimulated with P. aeruginosa culture filtrate | activity change (cytotoxicity), % at 5 µM | 360,000 tested, 0.36% active | AID 602141;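 active = corrected activity change at or below -50% at 5 µM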
Peg3 prom inh-2: confirmation of Peg3 promoter inhibitors | shares compounds with Peg3 prom inh-1 | HeLa PEG-Prom luciferase reporter, luminescence, overnight | inhibition, % at 20 µM | 1,300 tested, 84% active;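 active = at 20 µM dose, 40% or more inhibition averaged across four replicates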
Hits are given with their value; 0 = inactive; - = no result given.

SMILES | CF NFkB inh | TWEAK Fn14 block | Peg3 prom inh-1 | HIF-2a block | TROY signal inh | KKLEB tox | Peg3 prom inh-2
FC(F)(F)C1=CC(c2ccc(Cl)cc2)=NCCN1 | 0 | 0 | 0 | 0 | 0 | 0 | -
N/C(=N\OC(=O)c1ccccc1)C(C(=O)NOC(=O)c1ccccc1)C1CCCCC1 (stereo not drawn) | 0 | 0 | 86 | 0 | 0 | 0 | 97
COc1ccc(Nc2nc(N)c(C(=O)c3ccc(F)cc3)s2)cc1 | 0 | 0 | 0 | 0 | 0 | 0 | -
O=C(CN1CCCC1)Nc1ccc(-c2nc3cc(NC(=O)CN4CCCC4)ccc3o2)cc1 | 0 | 0 | 71.5 | 0 | 52.8 | 0 | 92.3
COc1ccc(CCC(=O)NNC(=O)c2cccs2)cc1 | 0 | 0 | 0 | 0 | 0 | 0 | -
CC1=C(CC[C@@H](C)CO)OC2CC3C4CCC5CC(O)CCC5(C)C4CC(=O)C3(C)C12 (stereo partly drawn) | 0 | 0 | 64.9 | 0 | 0 | 0 | 58.1
N/C(=N\OC(=O)c1ccccc1Cl)c1ccccn1 | 0 | 102.0 | 59.2 | 0 | 70.1 | 0 | 0
O=C(CSc1nc2ccc(NC(=O)c3ccccc3C(=O)O)cc2s1)Nc1ccc(F)c([N+](=O)[O-])c1 | 0 | 0 | 0 | 0 | 0 | 0 | -
Cc1cc(S(=O)(=O)c2ccc(Cl)cc2)nc(S(=O)(=O)c2ccc(Cl)cc2)c1C#N | 88 | 77 | 113 | 89 | 57 | -93 | 97
CCNC(=O)CC1SC(=Nc2cccc(Cl)c2C)N(C)C1=O (stereo not drawn) | 0 | 0 | 0 | 0 | 0 | 0 | -
O=C(NCc1ccccc1)Nc1cccn(Cc2ccccc2Cl)c1=O | 0 | 0 | 0 | 0 | 0 | 0 | -
O=C(c1cc(-c2ccc(Cl)c(Cl)c2)on1)N1CCOCC1 | 0 | 0 | 0 | 0 | 0 | 0 | -
O=C(/C=C/c1ccccc1)NC(NC(=S)Nc1cccc(Cl)c1)C(Cl)(Cl)Cl (stereo not drawn) | 0 | 63.0 | 79.4 | 0 | 0 | 0 | 66.8
CN(C)CCNC(=O)c1cccc2nc3cccc(F)c3nc12 | 0 | 0 | 105 | 0 | 0 | 0 | 98
C/C(=N\NC(=O)c1c(C)nc2ccccn12)c1ccc(O)cc1O | 0 | 0 | 52 | 0 | 0 | 0 | 60
COc1ncnc2c1ncn2CCCN1CCN(Cc2ccc(C)cc2)CC1 | 0 | 0 | 0 | 0 | 0 | 0 | -
CCOC(=O)CNC(=O)Cn1cnc2c(nnn2-c2ccc(OC)cc2)c1=O | 0 | 0 | 0 | 0 | 0 | 0 | -
CC(C)CC(=O)c1c[nH]c(C(=O)NCc2cccnc2)c1 | 0 | 0 | 0 | 0 | 0 | 0 | -
CN1CCN(c2ccc(NC(=O)N3CCc4ccccc43)cc2)CC1 | 0 | 95.0 | 57.6 | 0 | 77.2 | 0 | 50.9
Cc1c(Cl)cc(-n2cnnn2)cc1[N+](=O)[O-] | 0 | 0 | 0 | 0 | 0 | 0 | -
c1ccc(CN=C(NCc2ccccc2)NCc2ccccc2)cc1 | 0 | 0 | 89.8 | 0 | 0 | 0 | 88.4
O=C(c1ccco1)N1CCN(c2ncnc3c2[nH]c2ccc(Br)cc23)CC1 | 0 | 0 | 73.3 | 0 | 0 | 0 | 84.9
CN(CC(=O)Nc1ccc(N2CCOCC2)cc1)CC(=O)Nc1ccc(N2CCOCC2)cc1 | 0 | 0 | 0 | 0 | 0 | 0 | -
FC(F)(F)c1nc2nc(Cl)c(Cl)nc2[nH]1 | 0 | 0 | 0 | 0 | 0 | 0 | -
CC(=O)COc1cc2c(-c3cc4ccccc4o3)cc(=O)oc2cc1C | 0 | 0 | 56.4 | 0 | 0 | 0 | 0
SMILES | CF NFkB inh | TWEAK Fn14 block | Peg3 prom inh-1 | HIF-2a block | TROY signal inh | KKLEB tox | Peg3 prom inh-2
CC(C)CC(=O)Nc1ccc(C(=O)Cn2c(=O)oc3ccccc32)cc1 | 0 | 0 | 0 | 0 | 0 | 0 | -
Cc1ccc(C(C[N+](=O)[O-])Sc2ccc(N)cc2)cc1 (stereo not drawn) | 0 | 0 | 105.5 | 0 | 0 | 0 | 97.3
Cc1ccc(S(=O)(=O)N2CCN(C(=O)CCc3nc4ccccc4c(=O)[nH]3)CC2)c(C)c1 | 0 | 0 | 0 | 0 | 0 | 0 | -
NC(C(=O)O)C1ON=C(Cl)C1O (stereo not drawn) | 0 | 0 | 59.0 | 0 | 0 | 0 | 62.0
Cc1cc(NC(=O)CN2C(=O)CC(c3ccco3)Sc3ccccc32)no1 (stereo not drawn) | 0 | 0 | 0 | 0 | 0 | 0 | -
Cc1cc(C)c2c(N)c3ccccc3nc2n1 | 0 | 0 | 86.6 | 0 | 0 | 0 | 90.5
CCOc1ccc(/C=C/C(=O)c2c(O)cc(C)oc2=O)cc1 | 0 | 0 | 0 | 0 | 0 | 0 | -
COc1ccc(C23CC4CC(CC(C4)C2)C3)cc1C(=O)NCCN(C)C | 0 | 0 | 51 | 0 | 0 | 0 | 75
O=C(Nc1ccc(CN2CCCCC2)cc1)Nc1ccc(Br)cc1Cl | 0 | 0 | 67 | 0 | 0 | 0 | 96
CC(C)N(C(=O)[C@H]1CC(CC(=O)NCc2cccc(C(F)(F)F)c2)C(=O)N2CCc3c([nH]c4ccccc34)[C@]12C)C(C)C (stereo partly drawn) | 0 | 0 | 68 | 0 | 0 | 0 | 0
COC(=O)[C@H](CC(C)C)NS(=O)(=O)N[C@@H](CC(C)C)C(=O)OC | 0 | 0 | 0 | 0 | 0 | 0 | -
Cc1ccccc1OCC(=O)Nc1cnn(CCCC(=O)O)c1 | 0 | 0 | 0 | 0 | 0 | 0 | -
N#C/C(=C(/O)COC(=O)CCCNC(=O)c1ccc(Cl)cc1)c1nc2ccccc2[nH]1 | 0 | 0 | 0 | 0 | 0 | 0 | -
Cc1c([N+](=O)[O-])cc(N2C(=O)C=CC2=O)cc1[N+](=O)[O-] | 0 | 0 | 105.1 | 0 | 0 | 0 | 98.3
Cc1ccc(C(C(=O)NCc2ccco2)N(Cc2ccco2)C(=O)CNC(=O)c2ccco2)cc1 (stereo not drawn) | 0 | 0 | 0 | 0 | 0 | 0 | -
Cc1nn(Cc2ccccc2)c(=O)n1N(C)c1ncc(C(F)(F)F)cc1Cl | 0 | 0 | 0 | 0 | 0 | 0 | -
O=C(CC(Nc1cccc(Cl)c1Cl)C(=O)O)c1ccccc1 (stereo not drawn) | 0 | 0 | 0 | 0 | 0 | 0 | -
COc1ccc(-n2c(O)c(/C=N/Nc3nc(C)cc(C)n3)c3ccccc3c2=O)cc1OC | 0 | 0 | 56 | 0 | 0 | 0 | 45
C/C(=N\NC(=O)c1nnn(-c2nonc2N)c1CN1CCc2ccccc21)c1ccccc1O | 0 | 0 | 55 | 0 | 0 | 0 | 66
CCN(CCO)c1ccc(N=Nc2cc(C)[nH]n2)cc1 | 0 | 91 | 72 | 55 | 69 | 0 | 56
O=C(c1ccccc1F)N1CCN(S(=O)(=O)c2ccc(S(=O)(=O)N3CCCCCC3)cc2)CC1 | 0 | 0 | 0 | 0 | 0 | 0 | -
C/C(=N/NC(=O)CN(c1ccccc1)S(=O)(=O)c1ccccc1)c1ccccc1O | 0 | 0 | 0 | 0 | 0 | 0 | -
COc1ccccc1CNC(=O)C(=O)NCC1OCCN1C(=O)c1cccs1 (stereo not drawn) | 0 | 0 | 0 | 0 | 0 | 0 | -
CN=c1sc2c(n1C)C(=O)c1ccccc1C2=O | 82 | 89 | 88 | 0 | 0 | -67 | 91
CCn1c(SCC(=O)Nc2nc3ccc(OC)cc3s2)nc2c1c(=O)n(C)c(=O)n2C | 0 | 58 | 62 | 0 | 0 | 0 | 0
